# PubChem BioAssay AID1851 (National Center for Advancing Translational Sciences (NCATS), 2009)
# Hit rate of the full screen: of about 16,000 compounds, about 5,100 (32%) were called active. Not shown: some 25% with an inconclusive outcome. The call rests on the fitted dose curve; in most records, active means well fitted curve in the direction sought with a large enough effect; inconclusive means small, poorly fitted or top-dose-only effect, or effect the other way; inactive means no such curve, though single readings can be large or run the other way. The list shows a part of the results.
# Molecular target: Cytochrome P450 3A4 (Homo sapiens) (UniProt P08684)
# Sequence (P08684 whole entry, looked up): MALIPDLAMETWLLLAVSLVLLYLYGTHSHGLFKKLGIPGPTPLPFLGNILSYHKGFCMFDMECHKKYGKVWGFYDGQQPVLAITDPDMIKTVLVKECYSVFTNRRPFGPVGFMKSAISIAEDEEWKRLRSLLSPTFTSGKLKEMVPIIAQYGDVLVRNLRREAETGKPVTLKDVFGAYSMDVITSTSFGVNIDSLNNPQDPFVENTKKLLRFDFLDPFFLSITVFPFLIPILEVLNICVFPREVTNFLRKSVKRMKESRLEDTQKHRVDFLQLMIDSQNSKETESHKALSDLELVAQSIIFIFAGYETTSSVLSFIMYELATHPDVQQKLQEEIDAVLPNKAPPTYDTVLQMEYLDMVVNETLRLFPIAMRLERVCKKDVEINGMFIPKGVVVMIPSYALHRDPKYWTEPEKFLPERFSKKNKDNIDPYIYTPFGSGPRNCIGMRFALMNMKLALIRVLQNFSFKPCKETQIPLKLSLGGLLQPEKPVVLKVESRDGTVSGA
# Assay: Cytochrome panel assay with activity outcomes
# Conditions: recombinant CYP, pro-luciferin dealkylation, luminescence, p450-cyp3a4; series mostly up to 57.1 µM
# On the % scale 0 is the no-effect control and ±100 the full control effect.
SMILES,"activity, negative = inhibition",AC50
C=C(C)[C@H]1CC=C(C)/C(=N/NC(=O)CNc2ccccc2OC)C1,–,10 µM (active)
O=C1c2ccccc2-c2ccc(N(Cc3ccc(Br)cc3)Cc3ccc(Br)cc3)cc21,3.02% [at 11.4 µM] (inactive),–
CCN(CC)CCNC(=O)c1cc(S(C)(=O)=O)ccc1OC,–,inactive
CCOc1cc(NC(=S)NCC2CCCO2)c(OCC)cc1NC(=O)c1cccc(C)c1 (stereo not given),–,12.6 µM (active)
O=C(N/N=C/c1ccc(Cl)cc1Cl)Nc1ccccc1,–,inactive
CC(C)(C)CNC(CO)C12CC3CC(CC(C3)C1)C2 (stereo not given),–,inactive
O=C(CN1C(=O)C2C3C=CC(C3)C2C1=O)Nc1ccc2c(c1)OCCO2 (stereo not given),–,25.1 µM (active)
COC(=O)c1sc2ncccc2c1OCc1c(Cl)cccc1Cl,-24.4% [at 11.4 µM] (inactive),–
NS(=O)(=O)c1ccc(NCc2ccccc2OCc2ccccc2F)cc1,–,15.8 µM (active)
O=C(Cn1cnc([N+](=O)[O-])n1)N/N=C/c1ccccc1O,–,inactive
O=C(Nc1ccc2c(c1)OCCO2)c1cc2sccc2n1Cc1ccccc1,–,6.31 µM (active)
N[C@@](CC(=O)O)(Cc1ccccc1)C(=O)O,-4.69% [at 11.4 µM] (inactive),–
CC#CCCCC(=O)Nc1cc(OC)nc(OC)n1,–,14.1 µM (active)
CN(C)c1cc[n+](CC(=O)Nc2cc(C(F)(F)F)ccc2Cl)cc1,–,inactive
CN(CCCNC(=O)c1ccc(/C=N/O)nc1)CCCN(C)Cc1ccccc1,–,inactive
c1ccc(CN(CC2=NCCN2)c2ccccc2)cc1,–,inactive
CC(=O)SCC[N+](C)(C)C,–,inactive
c1ccc2c(c1)-c1nc3ccccc3cc1[C@H]2N1CCOCC1,–,2.51 µM (active)
COc1ccc(CNc2ccnc(-c3ccc(C(=O)N(C)C)cc3)n2)c(OC)c1,–,3.98 µM (active)
C=CCSc1ccsc1C(=O)O,–,inactive

SMILES,"activity, negative = inhibition",AC50
O=C(Nc1ccc(-c2cn3ccccc3n2)cc1)c1cc(Br)ccc1O,-18.7% [at 11.4 µM] (inactive),–
N[C@H](C(=O)O)c1cc(O)cc(O)c1,–,12.6 µM (active)
O=C(O)c1cc(-c2ccc(-c3ccccc3)cc2)nc2cc3ccccc3cc12,2.43% [at 11.4 µM] (inactive),–
CC(C)N(CCNC(=O)C1CCC(=O)N1Cc1ccc(F)cc1)Cc1ccccc1 (stereo not given),–,inactive
COCCCNC(=O)CN(c1ccc(OC)cc1)S(=O)(=O)c1ccc(NC(C)=O)cc1,–,12.6 µM (active)
CCCCOC(=O)Nc1nc2ccccc2s1,0.331% [at 11.4 µM] (inactive),–
Cc1sc(NC(=O)c2ccco2)c(C(c2cccnc2)N2CCCC2)c1C (stereo not given),–,1.58 µM (active)
COC(=O)[C@@H]1[C@@H](O)[C@]2(O)c3ccccc3O[C@]2(c2ccccc2)[C@H]1c1ccccc1,-17.3% [at 11.4 µM] (inactive),–
CCN1CCN(S(=O)(=O)c2ccc(Cl)c(C(=O)Nc3nnc(CC(C)C)s3)c2)CC1,–,14.1 µM (active)
N#CCCn1c(=O)c(-c2cccc(C#N)c2)nc2cnc(Oc3ccccc3)nc21,–,inactive
COC(=O)CNC(c1ccccc1Cl)c1cc(Br)ccc1NC(=O)CCN1CCOCC1 (stereo not given),–,3.55 µM (active)
CCOC(=O)C1=C(N)n2c(s/c(=C/c3ccccc3)c2=O)=C(C(=O)OCC)C1c1ccccc1 (stereo not given),–,inactive
Nc1nc(C(=O)O)c(N=Nc2ccccc2)c(=O)[nH]1,-12.5% [at 11.4 µM] (inactive),–
COc1ccc(C(NC(=O)c2ccc(-c3ccccc3)cc2)c2ccccc2)cc1 (stereo not given),–,0.0355 µM (active)
COc1cc(=O)n2c(n1)SCCC2,-0.256% [at 2.29 µM] (inactive),–
COc1cccc(-c2cc(NCc3ccc(OC)cc3OC)ncn2)c1,–,2.51 µM (active)
Cc1cc(C)nc(NN2C(=O)/C(=C/c3ccccc3)SC2=S)n1,–,inactive
CCCCCCOC(=O)C(C#N)c1nc2ccccc2nc1N1CCN(CC)CC1 (stereo not given),–,28.2 µM (active)
CN(C)Cc1ccccc1-c1ccc2ncnc(N3CCOCC3)c2c1,–,20 µM (active)
CN(C)c1cc2c(Nc3ccc4c(cnn4Cc4ccccc4)c3)ncnc2cn1,–,5.01 µM (active)

SMILES,"activity, negative = inhibition",AC50
Cn1nccc1C(=O)Nc1ccc(Cl)cc1,–,inactive
COc1ccc(-c2cc(CNC(C)=O)on2)cc1,–,inactive
COCCNc1nc(-c2cccc(OC)c2)nc2ccccc12,–,5.01 µM (active)
CCOC(=O)CCN1C(=O)[C@H]2[C@H]3[C@H](O)[C@H](O)C/C(=N/OC[C@@H](O)COCc4ccco4)[C@H]3CC[C@@H]2C1=O,-22.6% [at 11.4 µM] (inactive),–
CC(C)C(=O)N[C@H]1CCCN1C(=O)/C=C\c1ccccc1,-20.7% [at 11.4 µM] (inactive),–
NNC(=O)Cc1cccnc1,–,3.16 µM (active)
COC(=O)C1CSC(C(=O)OC)N1C(=O)Nc1ccccc1 (stereo not given),–,inactive
CC(C)=NOC[C@@H](O)COCc1ccco1,-14.7% [at 11.4 µM] (inactive),–
COc1ccc(-c2coc3cc(OC)cc(O)c3c2=O)cc1,–,inactive
NS(=O)(=O)c1ccc(NCc2nc3ccccc3[nH]2)cc1,-19.2% [at 11.4 µM] (inactive),–
Cc1nn(-c2ccccc2)c(-c2ccccc2)c1C(=O)O,–,inactive
Cc1cc(O)c(/C=N/Nc2cccc(Cl)c2)c(=O)o1,–,5.62 µM (active)
COc1ccc(C(=O)N/N=C/c2cccc3cccnc23)cc1,–,22.4 µM (active)
CC1CCCC(NC(=O)c2n[nH]c(=O)c3ccccc23)C1C (stereo not given),–,12.6 µM (active)
COc1ccc(O[C@H]2C=C[C@@H](c3ccccc3)O[C@H]2COC(=O)CC/C(C)=N/OCC[C@@H]2C=C[C@H](OC(C)=O)[C@H](COC(C)=O)O2)cc1,–,3.98 µM (active)
Oc1cc2c(cc1O)[C@H](c1ccccc1)CNCC2,–,inactive
Cc1noc(C)c1C(=O)N1CCC[C@@]2(CCN(C(=O)NC(C)C)C2)C1,–,inactive
O=C(CSc1nc2ccccc2[nH]1)NCCN1CCCCC1,–,inactive
Cc1noc(C)c1-c1ccc2ncnc(N(C)Cc3ccco3)c2c1,–,25.1 µM (active)
COc1ccc2[nH]cc(CCNc3nc(-c4cccnc4)nc4ccccc34)c2c1,–,1.58 µM (active)
